Out of some 5,500 compounds screened, about 2,000 (36%) were called active. Another 18% or so got no clear call; they are omitted. No stated cut-off is given here; in the data, active means normalized growth mostly below about 0.91 (no sharp cut-off); inconclusive means no clear call, values can overlap the other calls; inactive means mostly above about 0.92. The list shows a part of the results.
Assay: chemical genetic growth profiling, strain panel (AID 1159580);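 further: tested at 20 µM; growth read once vehicle control cultures reached saturation at 30 °C; 1 = growth at the plate median or of vehicle wells; lower values mean less growth of the strain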
Conditions: growth OD

Measured: normalized growth

C=C1C2CC[C@@]3(C)[C@H](c4ccoc4)OC(=O)C[C@]13O[C@H]1CC(O)C(C)(C)C(CC(=O)OC)[C@@]21C (stereo not given in full)
inactive: S. cerevisiae deletion strains, locus YJL187C, strain SWE1, active compounds read low 0.971 | S. cerevisiae deletion strains, locus YJR043C, strain POL32, active compounds read low 1.01 | S. cerevisiae deletion strains, locus YJR066W, strain TOR1, active compounds read low 0.922 | S. cerevisiae deletion strains, locus YKL009W, strain mrt4, active compounds read low 1 | S. cerevisiae deletion strains, locus YKL068W, active compounds read low 1.01 | S. cerevisiae deletion strains, locus YKL085W, strain MDH1 (second series), active compounds read low 0.999 | S. cerevisiae deletion strains, locus YKL085W, strain MDH1, active compounds read low 0.999 | S. cerevisiae deletion strains, locus YKL160W, strain elf1, active compounds read low 0.984 | S. cerevisiae deletion strains, locus YKL190W, strain CNB1, active compounds read low 0.987 | S. cerevisiae deletion strains, locus YKR001C, strain vps1, active compounds read low 0.999 | S. cerevisiae deletion strains, locus YKR026C, strain gcn3, active compounds read low 0.985 | S. cerevisiae deletion strains, locus YKR091W, strain srl3, active compounds read low 0.965 | S. cerevisiae deletion strains, locus YLL001W, strain dnm1, active compounds read low 0.989 | S. cerevisiae deletion strains, locus YLL026W, active compounds read low 0.974 | S. cerevisiae deletion strains, locus YLL041C, strain sdh2, active compounds read low 0.971 | S. cerevisiae deletion strains, locus YLR027C, strain aat2, active compounds read low 0.99 | S. cerevisiae deletion strains, locus YLR039C, strain RIC1, active compounds read low 0.963 | S. cerevisiae deletion strains, locus YLR058C, strain SHM2, active compounds read low 1 | S. cerevisiae deletion strains, locus YLR102C, strain apc9, active compounds read low 1.01 | S. cerevisiae deletion strains, locus YLR113W, strain HOG1, active compounds read low 0.996 | S. cerevisiae deletion strains, locus YLR221C, strain rsa3, active compounds read low 0.981 | S. cerevisiae deletion strains, locus YLR258W, strain gsy2, active compounds read low 0.977 | S. cerevisiae deletion strains, locus YLR262C, strain YPT6 (second series), active compounds read low 0.925 | S. cerevisiae deletion strains, locus YLR268W, strain sec22, active compounds read low 1.01 | S. cerevisiae deletion strains, locus YLR320W, strain mms22, active compounds read low 0.97 | S. cerevisiae deletion strains, locus YLR342W, strain FKS1 (second series), active compounds read low 1.02 | S. cerevisiae deletion strains, locus YLR342W, strain FKS1, active compounds read low 0.971 | S. cerevisiae deletion strains, locus YLR357W, strain rsc2, active compounds read low 0.998 | S. cerevisiae deletion strains, locus YLR370C, strain arc18, active compounds read low 0.981 | S. cerevisiae deletion strains, locus YLR371W, strain rom2, active compounds read low 1.02 | S. cerevisiae deletion strains, locus YLR384C, strain iki3, active compounds read low 0.964 | S. cerevisiae deletion strains, locus YLR418C, strain cdc73, active compounds read low 0.998 | S. cerevisiae deletion strains, locus YML016C, strain PPZ1, active compounds read low 1.01 | S. cerevisiae deletion strains, locus YML032C, strain rad52, active compounds read low 1.03 | S. cerevisiae deletion strains, locus YML120C, strain ndi1, active compounds read low 0.99 | S. cerevisiae deletion strains, locus YML124C, strain tub3, active compounds read low 1.01 | S. cerevisiae deletion strains, locus YMR058W, strain fet3, active compounds read low 0.97 | S. cerevisiae deletion strains, locus YMR078C, strain ctf18, active compounds read low 1.01 | S. cerevisiae deletion strains, locus YMR125W, strain sto1, active compounds read low 0.972 | S. cerevisiae deletion strains, locus YMR129W, active compounds read low 0.989 | S. cerevisiae deletion strains, locus YMR205C, strain PFK2, active compounds read low 0.962 | S. cerevisiae deletion strains, locus YMR223W, strain ubp8, active compounds read low 1.01 | S. cerevisiae deletion strains, locus YMR231W, strain pep5, active compounds read low 0.971 | S. cerevisiae deletion strains, locus YMR307W, strain GAS1, active compounds read low 1.06 | S. cerevisiae deletion strains, locus YNL067W, strain RPL9B, active compounds read low 1.01 | S. cerevisiae deletion strains, locus YNL071W, strain lat1, active compounds read low 0.974 | S. cerevisiae deletion strains, locus YNL183C, strain NPR1, active compounds read low 0.974 | S. cerevisiae deletion strains, locus YNL209W, strain ssb2, active compounds read low 0.979 | S. cerevisiae deletion strains, locus YNL233W, strain BNI4, active compounds read low 0.972 | S. cerevisiae deletion strains, locus YNL248C, strain rpa49, active compounds read low 0.971 | S. cerevisiae deletion strains, locus YNL250W, strain rad50, active compounds read low 1.02 | S. cerevisiae deletion strains, locus YNL271C, strain bni1, active compounds read low 1.01 | S. cerevisiae deletion strains, locus YNL298W, strain CLA4, active compounds read low 1.01 | S. cerevisiae deletion strains, locus YNL307C, strain MCK1, active compounds read low 1.01 | S. cerevisiae deletion strains, locus YNL322C, strain KRE1 (second series), active compounds read low 0.985 | S. cerevisiae deletion strains, locus YNR049C, strain mso1, active compounds read low 0.969 | S. cerevisiae deletion strains, locus YNR052C, strain pop2, active compounds read low 1.02 | S. cerevisiae deletion strains, locus YOL012C, strain htz1 1.88 | S. cerevisiae deletion strains, locus YOL147C, strain pex11, active compounds read low 1.02 | S. cerevisiae deletion strains, locus YOR001W, strain rrp6, active compounds read low 0.969 | S. cerevisiae deletion strains, locus YOR061W, strain CKA2, active compounds read low 1 | S. cerevisiae deletion strains, locus YOR069W, strain VPS5, active compounds read low 1.01 | S. cerevisiae deletion strains, locus YOR070C, strain gyp1, active compounds read low 0.978 | S. cerevisiae deletion strains, locus YOR080W, strain dia2, active compounds read low 0.979 | S. cerevisiae deletion strains, locus YOR083W, strain WHI5, active compounds read low 0.981 | S. cerevisiae deletion strains, locus YOR106W, strain vam3, active compounds read low 0.955 | S. cerevisiae deletion strains, locus YOR136W, strain idh2, active compounds read low 1.02 | S. cerevisiae deletion strains, locus YOR144C, strain elg1, active compounds read low 1.03 | S. cerevisiae deletion strains, locus YOR184W, strain ser1, active compounds read low 1.01 | S. cerevisiae deletion strains, locus YOR231W, strain MKK1, active compounds read low 0.991 | S. cerevisiae deletion strains, locus YOR265W, strain rbl2, active compounds read low 0.986 | S. cerevisiae deletion strains, locus YOR270C, strain vph1, active compounds read low 0.878 | S. cerevisiae deletion strains, locus YOR290C, strain snf2, active compounds read low 0.987 | S. cerevisiae deletion strains, locus YOR316C, strain cot1, active compounds read low 1.01 | S. cerevisiae deletion strains, locus YPL051W, strain arl3, active compounds read low 0.975 | S. cerevisiae deletion strains, locus YPL078C, strain atp4, active compounds read low 0.981 | S. cerevisiae deletion strains, locus YPL106C, strain sse1, active compounds read low 0.973 | S. cerevisiae deletion strains, locus YPL240C, strain hsp82, active compounds read low 0.98 | S. cerevisiae deletion strains, locus YPL256C, strain CLN2, active compounds read low 0.939 | S. cerevisiae deletion strains, locus YPR119W, strain clb2, active compounds read low 1.02 | S. cerevisiae deletion strains, locus YPR141C, strain kar3, active compounds read low 1.02 | S. cerevisiae deletion strains, locus YPR163C, strain tif3, active compounds read low 1.02 | S. cerevisiae deletion strains, locus YPR167C, strain met16, active compounds read low 1.01 | S. cerevisiae deletion strains, strain wtn01, active compounds read low 1.01 | S. cerevisiae strains, strain wild type, active compounds read low 0.998

— PubChem BioAssay AID1159580 (chemical genetic matrix, 2015)
